This excerpt belongs to a sample that is enriched for hits.
Pf apPOL block = Pf-apPOL DNA polymerase inhibition; Recombinant Pf-apPOL, molecular beacon fluorescence, 1.5 h; inhibition, % at 10 µM; 210,000 compounds, 0.25% hits; AID 1794808
mHTT CaM bind = inhibitors of human mutant huntingtin-calmodulin interaction. inhibition, % at 15 µM. AlphaScreen His-mHTT/GST-CaM binding, luminescence. 190,000 compounds, 3.6% hits. AID 1671202;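 further: 0% = both proteins with DMSO and 100% = one protein alone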
Starred values were filed as active, the others as inactive; · = no result shown. No stated cut-off is given here; in the data, active means inhibition above about 50%; inactive means the rest.

SMILES	Pf apPOL block	mHTT CaM bind
CCOCC(=O)N1CCc2cn(CC)c3cccc(c23)C1	-4	28
CC1=NN(C(=O)CCCc2ccccc2)C(O)(c2ccc(Br)cc2)C1 (stereo not drawn)	1	58*
O=C1[C@H](Cc2ccccc2)NCCCC[C@@H](c2ccc(Cl)cc2)N1Cc1ccc(Cl)cc1	-6	100*
CCN(CC)c1nc(C)nc2sc(C(=O)Nc3cc(OC)ccc3OC)c(C)c12	-3	-4
Cc1ccccc1C(=O)N1CCCC(COc2cccc(C(=O)N3CCCC3)c2)C1 (stereo not drawn)	-5	2
Cc1ccccc1Nc1nccc(C2CCCN(C(=O)c3ccoc3)C2)n1 (stereo not drawn)	-4	20
COc1cccc(C=Nc2sc3c(c2C#N)CCCC3)c1O	3	8
CS(=O)(=O)Nc1ccc(C2=NN(C(=O)c3ccc(F)cc3)C(c3cccs3)C2)cc1 (stereo not drawn)	1	16
O=C(NCC1COC2(CCCCC2)O1)c1cccc(Br)c1 (stereo not drawn)	-13	-12
COC(=O)Nc1nc(CC(=O)NCc2ccccc2Cl)cs1	-6	-1
CCOc1cc(C2C(C(=O)OC(C)C)=C(C)NC3=C2C(=O)C(C(=O)OC)C(C)C3)cc(Cl)c1O (stereo not drawn)	-12	-5
Oc1[nH]c(=S)sc1C=CC=CC=Nc1ccccc1	·	95*
COc1cccc(C(=O)Nc2ccc3oc(-c4cccc(F)c4)nc3c2)c1	5	4
O=C(CC(NCc1ccccn1)C(=O)O)Nc1cc(Cl)ccc1Cl (stereo not drawn)	-1	100*
Nc1c2c(nc3c1CCC3)CCCC2	-3	-2
C=CCNC(=O)c1cncc(Br)c1	-9	0
Cc1cc(C)c2c(N)c(S(=O)c3ccccc3)sc2n1 (stereo not drawn)	-6	1
Cc1nc2c(C(=O)NCc3ccc(Cl)cc3)cnn2c(C)c1Cc1ccccc1	-2	3
COc1ccc(S(N)(=O)=O)cc1	-4	-2
Cc1cc(I)c(O)c(C=Nc2cc(C)ccc2O)c1	-6	45
COc1ccc(OC)c(NC(=O)N2CCc3cn(C)c4cccc(c34)C2)c1	3	62*
NS(=O)(=O)c1ccc(CNC(=O)Cc2csc(NC(=O)c3cccs3)n2)cc1	-7	0
O=C(C1CCCN(c2ccncc2)C1)N1CCCCC1 (stereo not drawn)	-4	-8
O=C(Nc1c(C(=O)O)oc2ccc(Cl)cc12)c1ccc(C(F)(F)F)cc1	85*	29
CN1CCC(NCCC2(c3cccc(C(F)(F)F)c3)CCOC(C)(C)C2)CC1 (stereo not drawn)	-6	-2
SMILES	Pf apPOL block	mHTT CaM bind
CC(=O)c1c(C)oc2c1c1c(c3ccccc32)OCN(C2CCCCC2)C1	1	6
O=C(C=Cc1ccco1)NC(=S)N1CCNC(=O)C1CC(=O)OCC1CCCO1 (stereo not drawn)	9	13
Cc1ccc(C)c(NCC(O)Cn2c(C)c(C)c3ccccc32)c1 (stereo not drawn)	3	95*
COc1ccc(N2C[C@H](Cc3ccccc3)[C@@H](CC(=O)Nc3ccccc3)C2=O)cc1	0	74*
CC(=O)n1c(C=Nc2ccc(Cl)cc2)c(O)c2ccccc21	-1	-2
Nc1cccc(-c2nc3ccc(-c4ccc5nc(-c6cccc(N)c6)[nH]c5c4)cc3[nH]2)c1	-6	97*
COc1ccccc1C(=O)Nc1ccc(N2CCCC2)cc1	0	61*
CCOC(=O)N1CCC2(CC1)N=C(c1ccc(F)cc1)CC(c1cc(Cl)ccc1O)N2 (stereo not drawn)	4	29
CCC(C(=O)N1CCc2cn(CCOC)c3cccc(c23)C1)c1ccccc1 (stereo not drawn)	-3	63*
O=C(Nc1ccc(F)c(F)c1)c1cc(S(=O)(=O)NC2CCCCCC2)ccc1F	1	23
Cc1sc(C(=O)N2CCCC2)c2ncnc(NCc3cccc(Cl)c3)c12	-4	4
CC1CC[N+](C)(CC(O)COc2ccc(C34CC5CC(CC(C5)C3)C4)cc2)CC1 (stereo not drawn)	-1	-9
CCC(C)NC(=O)NC1(C(F)(F)F)Oc2ccc(Cl)cc2O1 (stereo not drawn)	-4	1
COc1cccc2c1OC1(C)CC2NC(=O)N1c1cccc(F)c1 (stereo not drawn)	-1	-4
O=C(Nc1nc(-c2ccccc2)cs1)c1ccncc1	-13	8
FC(F)(F)c1ccc(CSc2c[nH]c3ccccc23)cc1	-8	87*
Cc1ccc(NC(=O)CCS(=O)(=O)c2ccc(Br)cc2)nc1	10	-2
Cc1ccccc1C1=NOC(C(=O)N(C)CC(=O)NC(C)C)C1 (stereo not drawn)	-3	2
Cc1nc(-c2cnccn2)nc2c1CCC(=O)N2Cc1ccccc1	-1	9
CCn1c(=O)c(N2CCN(C(=O)COc3ccc(Cl)cc3C)CC2)nc2ccncc21	4	61*
O=C(CSc1nnc(-c2ccco2)c(-c2ccco2)n1)Nc1cccc(Br)c1	-3	100*
O=C(NCc1ccc(Cl)cc1)C1CCN(c2cncnc2N2CCCC2)CC1	-4	70*
CC(C)CCNC(=O)CSc1nc2ccccc2[nH]1	-6	3
Cc1ccc2cccc(I)c2n1	-5	·
COC(=O)c1sccc1NS(=O)(=O)c1ccc(Cl)cc1	-17	·
SMILES	Pf apPOL block	mHTT CaM bind
O=C(CSc1nnc(COc2ccccc2)n1-c1ccccc1)NC1CCCCC1	-9	6
CCOc1ccc(Cl)cc1/C=C1/C(=O)ON=C1C	-9	30
COc1ccc(OC)c(C2CC(c3ccc(Br)cc3)Nc3ncnn32)c1 (stereo not drawn)	-2	61*
CCN(CC)C(=O)CN1C(=O)C(=O)c2ccccc21	4	0
NC(=O)c1ccc(N=c2oc3c(Cl)cc(Cl)cc3cc2C(N)=O)cc1	-6	1
Cn1c2ccccc2c2c(C(=O)NCc3ccc(F)cc3)cn(C3CCCCC3)c(=O)c21	1	-2
COCCN1CCC(N2CCCN(S(=O)(=O)c3cccc(F)c3)CC2)C1=O (stereo not drawn)	3	12
CC(=O)N1CCN(C(=O)C23CC4(C)CC(C)(CC(C)(C4)C2)C3)CC1	-4	9
Cc1cc2c(=O)n(CC(=O)Nc3cccc(C(C)C)c3)ccc2s1	0	-6
CCOc1ccc(C2C3=C(CCCC3=O)Nc3ccc4ncccc4c32)cc1 (stereo not drawn)	-1	36
Cc1ccc(S(=O)(=O)N2CCC(C(=O)NCCC3=CCCCC3)CC2)cc1	-2	-2
CCOc1ccc(/C=C2\N=C(c3ccc([N+](=O)[O-])cc3)OC2=O)cc1	1	2
CC12CCC3c4ccc(O)cc4CCC3C1CC(=Cc1ccc(Cl)cc1)C2O (stereo not drawn)	-9	100*
Nc1ccc(CCc2nc3ccc(N)cc3[nH]2)cc1	-10	4
CC(C)(C)c1cc(Cl)c(O)c(N=Cc2cc3c(cc2[N+](=O)[O-])OCO3)c1	1	85*
COCCNC(=O)N1CCn2cccc2C1C (stereo not drawn)	6	4
COc1ccc(C2CC(=O)Oc3c(C(CCN4CCOCC4)c4ccc5c(c4)OCO5)c(OC)cc(OC)c32)cc1 (stereo not drawn)	-6	79*
CNC(=O)C1CN(C(=O)c2cc(OC)c(OC)c(OC)c2)CC12CCCC2 (stereo not drawn)	0	-8

High-throughput results deposited in PubChem by University of Kansas High Throughput Screening Laboratory.
